High-throughput results: PubChem BioAssay, National Center for Advancing Translational Sciences (NCATS)
Only some compounds are listed: those with a hit (about 7.4% of all), similar ones and a draw of the others.
Rab9 prom act = Rab9 promoter activation; Huh7 Rab9 promoter-luciferase reporter, luminescence, 24 h; Potency, µM (series often up to 9.22 µM), inactives show at the top dose activation, negative = inhibition, hits mostly activators; 320,000 compounds, 2.8% hits; AID 485297; further: % of control where 0% means no effect; nearly all actives have a fitted effect of over 60% in size
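Cell-based reporter: Huh7 stable for Rab9 promoter-driven luciferase, plated in reduced-serum medium with 10% FBS at 1500 cells/well, compound-treated 24 h at 37 °C, luminescence read after 10 min reagent.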
SMN2 splice up = enhancers of SMN2 splice variant expression. 210,000 compounds, 2.8% hits. HEK293 SMN2-luciferase splicing reporter, luminescence, 30-36 h. Potency, µM (highest dose often 46.1 µM), without a hit: at the top dose activity change, positive = activation, actives largely listed as activators; further: % of control where 0% means no effect; nearly all actives have a fitted effect of over 55% in size
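HEK293 cells carry an SMN2 minigene-luciferase reporter in which exon 7 inclusion puts luciferase in frame. Cells were seeded at 2000 cells/well, attached for 10-12 hours, then exposed to compounds for 30-36 hours at 37C before ONE-Glo luminescence.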
NPC1 prom act = activators of NPC1 promoter | AID 485313 | Potency, µM (titrated, usually from 9.22 µM), inactives show at the highest dose activation, actives largely listed as activators | 320,000 compounds, 2.4% hits | Huh7 NPC1 promoter luciferase reporter, 24 h; further: % of control where 0% means no effect; nearly all actives have a fitted effect of over 60% in size
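Huh7 reporter cells (NPC1 promoter driving luciferase) are dosed with compound for 24 h at 37 °C, 5% CO2; luciferase detection reagent is then added and luminescence measured after 10 min at ambient temperature.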
FLuc counter = firefly luciferase modulation, counter-screen for miR-21 project; P08659; purified FLuc, Km substrates, luminescence inhibition; Potency, µM (highest dose often 57.5 µM), for inactives: at the highest dose activity change, negative = inhibition, hits mostly inhibitors; 360,000 compounds, 6.9% hits;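 further: plate controls were vehicle for no effect and reference inhibitor for full effect; nearly all actives have a fitted effect of over 55% in size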
Target sequence (P08659 whole entry, looked up): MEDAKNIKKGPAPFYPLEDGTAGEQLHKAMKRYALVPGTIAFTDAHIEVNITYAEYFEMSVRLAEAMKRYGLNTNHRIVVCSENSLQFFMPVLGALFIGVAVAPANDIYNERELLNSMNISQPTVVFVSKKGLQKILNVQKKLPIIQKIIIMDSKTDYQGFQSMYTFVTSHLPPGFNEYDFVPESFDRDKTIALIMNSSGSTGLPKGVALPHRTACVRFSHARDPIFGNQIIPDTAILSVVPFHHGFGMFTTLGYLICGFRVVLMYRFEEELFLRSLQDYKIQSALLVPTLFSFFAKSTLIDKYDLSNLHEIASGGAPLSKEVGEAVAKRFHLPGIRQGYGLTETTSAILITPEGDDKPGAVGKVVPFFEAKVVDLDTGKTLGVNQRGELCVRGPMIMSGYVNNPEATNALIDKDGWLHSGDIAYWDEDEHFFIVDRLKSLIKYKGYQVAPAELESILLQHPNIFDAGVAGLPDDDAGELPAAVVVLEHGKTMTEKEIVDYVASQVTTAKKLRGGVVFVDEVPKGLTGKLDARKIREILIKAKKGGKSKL
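Biochemical qHTS of compounds, final roughly 60 µM downward over six points, against 10 nM purified firefly luciferase using Km concentrations of substrates (10 uM D-luciferin, 10 uM ATP) in Tris acetate pH 7.5 buffer; luminescence output.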
ELG1 genotox = induces genotoxicity in HEK293T cells with luciferase-tagged ELG1; Potency, µM (doses to about 46 µM), for inactives: at the top dose activity change, positive = activation, usual class: activators; AID 504466; HEK293T ELG1-luciferase reporter, luminescence, 16 h; 330,000 compounds, 1.3% hits; further: % of control where 0% means no effect; nearly all actives have a fitted effect of over 60% in size
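Genotoxicity was scored as increased ELG1-luciferase reporter signal, measured by ONE-Glo luminescence (30 min, room temperature). Compound or vehicle exposure of the HEK293T reporter cells lasted 16 hr at 37°C.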
Numbers without * were called inactive; [ ] = dose if it differs, or a comment. The call rests on the fitted dose curve; in most records, active means well fitted curve in the direction sought with a large enough effect; inconclusive means small, poorly fitted or top-dose-only effect, or another doubt; inactive means no such curve, though single readings can be large; an effect the other way counts as inactive or inconclusive. Potency means the concentration at half of the fitted maximal effect.

Cc1ccc(NC(=O)c2ccc(CSc3nccc(C)n3)cc2)cc1 was read as Rab9 prom act 9%, NPC1 prom act 19%, FLuc counter inconclusive and ELG1 genotox -5%.
Screening O=C(O)c1cc(-c2ccc3cc4c(cc3c2)OCO4)nc2ccccc12 returned SMN2 splice up 3.5µM*.
Cc1ccc2scc(N3CCC(C)CC3)c(=O)c2c1 was read as FLuc counter 1.2µM*.
Screening O=C(COc1ccccc1)N1CCCCCCC1 returned Rab9 prom act -2%, NPC1 prom act 1%, FLuc counter 0% and ELG1 genotox 2%.
For Cn1c(-c2ccc(F)cc2)cnc1SCC(=O)N1CCCc2ccccc21 the results were Rab9 prom act -6%, SMN2 splice up -11%, NPC1 prom act -1%, FLuc counter inconclusive and ELG1 genotox 0%.
CCOc1ccc(-c2cc3nc(C4CCN(C(=O)OC(C)(C)C)CC4)c(C(=O)Nc4ccc(C)c(F)c4)cn3n2)cc1 was read as SMN2 splice up 3% and FLuc counter 4%.
Screening Cc1ccc(C(=O)NC(=S)NNC(=O)c2ccccc2O)cc1 returned Rab9 prom act 2%, NPC1 prom act 1%, FLuc counter inconclusive and ELG1 genotox 9%.
For N#C/C(C(=O)Nc1ccc(Cl)cc1)=C(/S)Nc1ccccc1 the results were Rab9 prom act -1%, NPC1 prom act 0%, FLuc counter 15µM* and ELG1 genotox -3%.
CC(=O)Nc1cccc(NC(=O)CSc2nnc(NC(=O)C3CC3)s2)c1 was read as Rab9 prom act 4%, NPC1 prom act 1%, FLuc counter inconclusive and ELG1 genotox 10%.
Cc1ccc(-c2cc(C(=O)O)c3ccccc3n2)s1 was read as Rab9 prom act 23%, NPC1 prom act 29%, FLuc counter 2.7µM* and ELG1 genotox inconclusive.
For COc1ccc(NC(=O)CN2C(=O)NC3(CCCC3)C2=O)cc1 the results were Rab9 prom act 5%, NPC1 prom act inconclusive, FLuc counter -1% and ELG1 genotox 6%.
O=C(NCC(c1ccco1)S(=O)(=O)c1ccc(Cl)cc1)c1ccc(C(F)(F)F)cc1 (stereo not drawn) was read as FLuc counter -8%.
For C=CCN=C1NN=C(c2cc(C)n(CC=C)c2C)CS1 the results were Rab9 prom act -13%, SMN2 splice up -54%, NPC1 prom act -4%, FLuc counter 0.34µM* and ELG1 genotox inconclusive.
Cc1ccccc1NC(=O)COc1ccc2c(c1)OC(C)(C)CC2=O was read as Rab9 prom act inconclusive, NPC1 prom act inconclusive, FLuc counter 24µM* and ELG1 genotox 14%.
For CC(=O)CSCc1ccccn1 the results were SMN2 splice up -13%[9.22 µM].
Cc1nc(C)c(-c2ccc(SCc3ccccc3C)nn2)s1 was read as Rab9 prom act 25%, NPC1 prom act 19%, FLuc counter 13µM* and ELG1 genotox 10%.
Screening COc1ccc(/C=N/N2CCN(c3ccccc3OC)CC2)cc1Br returned Rab9 prom act 22%, NPC1 prom act 21%, FLuc counter 15µM* and ELG1 genotox 12%.
COc1ccc(Nc2nc3cc(Cl)c(Cl)cc3n3cnnc23)cc1Cl was read as SMN2 splice up 5% and FLuc counter -10%.
For CCCCCCOC(=O)Sc1nc2ccccc2o1 the results were Rab9 prom act 0%, SMN2 splice up 4%, NPC1 prom act -1%, FLuc counter 24µM* and ELG1 genotox 1%.
For CC(C)CCN1C(=O)c2ccc(C(=O)Nc3ccc(O)cc3C(=O)O)cc2C1=O the results were Rab9 prom act 2%, NPC1 prom act 1%, FLuc counter 19µM* and ELG1 genotox -1%.
For COc1cc2c(cc1NCc1ccc3c(c1)OCO3)oc1ccccc12 the results were Rab9 prom act -2%, SMN2 splice up 22µM*, NPC1 prom act 26%, FLuc counter inconclusive and ELG1 genotox 15%.
Screening CCN(CC)C(=O)CSc1nc2c(c(=O)n(C)c(=O)n2C)n1Cc1ccccc1 returned SMN2 splice up -2% and FLuc counter 6%.
Screening CC1CCCCN1C(=O)COC(=O)c1n[nH]c2ccccc12 (stereo not drawn) returned Rab9 prom act inconclusive, SMN2 splice up 21%, NPC1 prom act 30%, FLuc counter 15µM* and ELG1 genotox 18µM*.
For CC1(C)OC(=O)N(c2ccccc2)C12C=Cc1c(ccc3ccccc13)O2 (stereo not drawn) the results were Rab9 prom act -7%, SMN2 splice up -30%, NPC1 prom act 1%, FLuc counter 3% and ELG1 genotox -6%.
For CCOC(=O)C1CCCN(C2=NC(=O)/C(=C/c3ccc(N(C)C)cc3)S2)C1 (stereo not drawn) the results were Rab9 prom act 5%, NPC1 prom act 26%, FLuc counter 12µM* and ELG1 genotox 6%.
c1ccc(-c2cc(CSc3nc4ccccc4[nH]3)on2)cc1 was read as Rab9 prom act -10%, NPC1 prom act -2%, FLuc counter inconclusive and ELG1 genotox inconclusive.
CCOC(=O)C1CCN(C(=O)c2ccc3c(c2)NC(=O)/C(=C\c2ccc(C)cc2)S3)CC1 was read as Rab9 prom act 1%, NPC1 prom act -5%, FLuc counter 24µM* and ELG1 genotox 0%.
For O=C(O)c1cc2c(cc1S(=O)(=O)O)[C@H]1[C@@H](C3[C@H]2[C@@]2(Cl)C(Cl)=C(Cl)C3(Cl)C2(Cl)Cl)[C@]2(Cl)C(Cl)=C(Cl)C1(Cl)C2(Cl)Cl (stereo partly drawn) the results were SMN2 splice up -4%[9.22 µM].
Cc1ccccc1NC(=O)c1c(C)oc2ccc(O)c(CN3CCCC3)c12 was read as SMN2 splice up 4% and FLuc counter -1%.
COc1ccccc1NC(=O)c1ccc2c(Cl)c3c(nc2c1)CCCC3 was read as SMN2 splice up 1% and FLuc counter 7.6µM*.
For CN(C)c1ccc(/C=C2\SC(=O)N(CCc3nnc(N)s3)C2=O)cc1 the results were Rab9 prom act inconclusive, NPC1 prom act 0.1µM*, FLuc counter 0.13µM* and ELG1 genotox inconclusive.
COc1ccc2c(c1)[N+](=O)C(/C(C)=N/NC(N)=S)=C(C)[N+]2=O was read as SMN2 splice up -1%[9.22 µM].
For Cc1ccc(NC(=O)Cn2c(=O)n(Cc3ccco3)c(=O)c3sc4ccccc4c32)cc1C the results were SMN2 splice up 7% and FLuc counter 0%.
Screening Cc1c(C(=O)Nc2cccc(S(=O)(=O)N3CCOCC3)c2)oc2ccc(Br)cc12 returned ELG1 genotox 1%.
